Results filed as inconclusive are left out. Entries that show only a call come without a potency. The source made the active and inactive calls. Calls come from the whole dose curve; as a rule, active = well fitted cell-killing curve with a large enough effect in the repeat runs; inconclusive = weak or mixed curves; inactive = no such curve, though single readings can be large or run the other way.

The nature of the assay: qHTS assay to identify small molecule antagonists of the peroxisome proliferator-activated receptor delta (PPARd) signaling pathway - cell viability counter screen (AID 743213). Note: nearly all actives have a fitted effect of over 50% in size. The settings on record: PPARd-bla HEK293H viability, CellTiter-Glo luminescence, 17 h; series mostly up to 62 µM. The source says:
U.S. Tox21 Program National Center for Advancing Translational Sciences [NCATS] NIH Chemical Genomics Center [NCGC] U.S. Environmental Protection Agency [EPA] National Institutes of Environmental Health Sciences [NIEHS] National Toxicology Program [NTP] U.S. Food and Drug Administration [FDA] Tox21 Assay Overview: The peroxisome proliferator-activated receptors (PPARs) are lipid-activated transcription factors of the nuclear receptor superfamily with three distinct subtypes namely PPAR alpha, PPAR delta (PPARd) and PPAR gamma. All these subtypes heterodimerizes with Retinoid X receptor (RXR) and have different physiological functions. […] To identify the compounds that inhibit PPAR-delta signaling, GeneBLAzer PPAR delta UAS-bla HEK293H cell line (Invitrogen, Carlsbad, CA, USA) containing a beta-lactamase reporter gene under the control of an Upstream Activator Sequence (UAS) was used to screen the Tox21 compound library. The cytotoxicity of the Tox21 compound library against the PPARd-bla cell line was tested in parallel by measuring the cell viability using CellTiter-Glo assay (Promega, Madison, WI) in the same wells.
Tox21 Assay Protocol Summary: PPARd-bla cells were dispensed at 3000 cells/5uL/well in 1536-well black wall/clear bottom plates using a Multidrop Combi (Thermo Fisher Scientific, Waltham, MA) dispenser. After the assay plates were incubated at 37 C and 5% CO2 for 5 h, 23 nL of compounds dissolved in DMSO, positive controls or DMSO only was transferred to the assay plate by a Pintool station (Kalypsys, San Diego, CA), followed by addition of 1ul L165041 (300 nM, final concentration in the wells). The assay plates were incubated at 37 C for 17 h, and then 1 uL of LiveBLAzerTM B/G FRET substrate was added using a Bioraptr Flying Reagent Dispenser (FRD) workstation (Beckman Coulter, Indianapolis, IN, USA). The assay plates were incubated at room temperature for 2 h and fluorescence intensity was measured by an Envision plate reader (PerkinElmer, Shelton, CT). For cell viability readout that measures cytotoxicity, 3 ul/well of CellTiter-Glo reagent was added into the assay plates using a Bioraptr FRD. After 30 min incubation at room temperature, the luminescence intensity in the plates was measured using a ViewLux plate reader (PerkinElmer).
Take `CCCCOC(=O)/C=C\C(=O)OCCCC`: the Potency result is “inactive”.

Take `CCCCOC(O)CC` (stereo not given): the Potency entry is “inactive”.

Consider `c1ccc(OCc2ccc(CCCN3CCOCC3)cc2)cc1`, for which the Potency entry is “inactive”.

`O=CNc1ccccc1`: the Potency result is “inactive”.

In the case of `CC(C(=O)O)c1ccc(C(=O)c2ccccc2)s1` (stereo not given), the Potency result is “inactive”.

On to `N[C@H]1C(O)O[C@H](CO)[C@H](O)[C@@H]1O` (stereo not given in full), for which the Potency result was “inactive”.

With `O=C(O)C(c1ccc(Cl)cc1)c1ccc(Cl)cc1`, the Potency entry is “inactive”.

As to `CC(=O)SCc1ccco1`, the Potency entry was “inactive”.

As to `CC1(C)CCC(C)(C)c2cc(NC(=O)c3ccc(C(=O)O)cc3)ccc21`, the Potency entry is “inactive”.

Take `CC(=O)CC(=O)c1ccccc1`: the Potency entry was “inactive”.

`CCN(CC)CCc1nc(-c2ccccc2)no1`: the Potency result is “inactive”.

As to `C=CC(C)(CCC=C(C)C)OC(=O)c1ccccc1` (stereo not given), the Potency result was “inactive”.

Turning to `Cn1sccc1=O`, the Potency result was “inactive”.

On to `N=C(N=C(N)N)N1CCOCC1`, for which the Potency entry is “inactive”.

Turning to `CC(O)C1CCCCC1` (stereo not given), the Potency entry was “inactive”.

For the compound `CCCCC(CC)COCCCN` (stereo not given), the Potency result was “inactive”.

In the case of `O=C(O)C1CCC(C(=O)O)CC1` (stereo not given), the Potency result was “inactive”.

As to `O=C(O)[C@@H]1[C@H]2C[C@H]3c4[nH]c5ccccc5c4CCN3C[C@@H]2CC[C@@H]1O`, the Potency result was “inactive”.

Regarding `Cc1ncsc1CCO`, the Potency result is “inactive”.

As to `c1ccc(-c2nc[nH]c2-c2ccccc2)cc1`, the Potency result was “inactive”.

Turning to `S=C(S)NCCNC(=S)S`, the Potency result is “inactive”.

On to `CC[C@H](C)[C@H](N)C(=O)O`, for which the Potency entry is “inactive”.

Consider `C=C(C)C(=O)OC(C)C`, for which the Potency result is “inactive”.

`CC/C(=C\C(=N/O)C(N)=O)C(C)[N+](=O)[O-]` (stereo not given): the Potency result is “inactive”.

Turning to `O=S1(=O)N=C(O)c2ccccc21`, the Potency result was “inactive”.

Take `Cc1c(Cn2ccnc2)c2ccccc2n1CCC(=O)O`: the Potency result was “inactive”.

Consider `O=C(/C=C/c1ccc(O)c(O)c1)O[C@@H]1C[C@](O)(C(=O)O)C[C@@H](O)[C@H]1O`, for which the Potency result is “inactive”.

As to `CCCOc1ccc2nc(NC(=O)OC)[nH]c2c1`, the Potency result is “inactive”.

Turning to `CCOC(=S)SSC(=S)OCC`, the Potency result was “inactive”.

As for `NC1CCN(c2nc3c(cc2F)c(=O)c(C(=O)O)cn3-c2ccc(F)cc2F)C1` (stereo not given), the Potency result is “inactive”.

For the compound `C=CCCCCCC`, the Potency result was “inactive”.

Consider `Cc1occc1S`, for which the Potency result is “inactive”.

For the compound `CC(C)CC=O`, the Potency entry is “inactive”.

Turning to `Cc1cccc(OCCOc2cccc(C)c2)c1`, the Potency entry was “inactive”.

As to `CCOC(=O)C1=C(C)NC(C)=C(C(=O)OC)C1c1cccc([N+](=O)[O-])c1` (stereo not given), the Potency entry is “inactive”.

Regarding `COC(Cc1ccccc1)OC`, the Potency entry was “inactive”.

As to `CC(=O)/C(C)=C/C1C(C)=CCCC1(C)C` (stereo not given), the Potency entry is “inactive”.

`CCOC(=O)CC(=O)c1cc(F)c(Cl)nc1Cl`: the Potency entry was “inactive”.

As for `C=CC[N+]1([C@H]2C[C@H]3[C@@H]4CC[C@H]5C[C@H](OC(C)=O)[C@@H](N6CCCCC6)C[C@]5(C)[C@H]4CC[C@]3(C)[C@H]2OC(=O)CC)CCCCC1`, the Potency entry was “inactive”.

On to `COc1ccc(C(C)=O)cc1`, for which the Potency result is “inactive”.

For the origin of these results see PubChem BioAssay (Tox21).
